# Test results published in PubChem BioAssay AID588335 (The Scripps Research Institute Molecular Screening Center, 2011).
# The whole screen tested about 360,000 compounds, of which about 4,500 (1.2%) were called active. This is one part of a sample in which actives are shown more often than they occur. Cut-off read from the data, not from the text of the source: active = inhibition above about 30%; inactive = the rest.
# Experiment: GDH-TPI coupling enzyme inhibitors, primary screen, artefact control for M. tuberculosis FBA inhibitor project, biochemical, absorbance, full deck (AID 588335);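 note: 0% = DMSO wells and 100% = wells lacking the enzyme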
# Details: GDH-TPI coupled enzyme counterscreen, NADH absorbance; at 4.8 µM; hits give high values
row,Compound,inhibition
1,CCOC(=O)[C@H]1CCC[C@@H](NS(=O)(=O)c2ccc(NC(C)=O)cc2)C1,-3.39% (inactive)
2,COc1cccc(C(=O)Nc2nnc(S(=O)(=O)N3CCCCC3)s2)c1,40.7% (active)
3,CC(Oc1ccc(F)cc1)C(=O)Nc1cc(S(=O)(=O)N2CCOCC2)ccc1N1CCN(C)CC1 (configuration not stated),-7.32% (inactive)
4,O=C(NCCN1CCN(Cc2ccccc2)CC1)c1cc2c(=O)[nH]c3ccccc3c2s1,24.2% (inactive)
5,CCCN(CC(=O)NC(=O)NC1CCCCC1)CC(=O)Nc1cc(Cl)ccc1Cl,-7.58% (inactive)
6,COc1ccc(CNC(=O)C(NS(=O)(=O)c2cccc3nsnc23)C(C)C)cc1 (configuration not stated),1.17% (inactive)
7,COC(=O)C(c1ccccc1)N1CCCCCC1 (configuration not stated),-4.27% (inactive)
8,Cc1cc(=O)[nH]c(Nc2cccc(Br)c2)n1,-6.37% (inactive)
9,CCNC(=S)N(CCN(CC)CC)Cc1cc2cc3c(cc2[nH]c1=O)OCCO3,27.9% (inactive)
10,COc1ccc(/C=C(/NC(=O)c2ccco2)C(=O)Nc2ccc(C(C)=O)cc2)cc1,33.5% (active)
11,Cn1c(Cn2nnc3ccccc32)nnc1SCC(=O)c1ccccc1F,-1.22% (inactive)
12,O=C(Nc1ccc(F)c([N+](=O)[O-])c1)C1CCCO1 (configuration not stated),7.32% (inactive)
13,COc1cccc(C(=O)Nc2ccc3nc4n(c(=O)c3c2)CCCCC4)c1,13.4% (inactive)
14,C=CCCC(=O)Nc1nc(C)c(-c2csc(Nc3ccc(Cl)cc3)n2)s1,16.8% (inactive)
15,COc1cccc(-c2sc3ccc(OC)cc3c2-c2ccc(OCCN3CCCCC3)cc2)c1,0.91% (inactive)
16,COc1cccc(/C=C/c2ccc3ccccc3n2)c1OC(C)=O,22.8% (inactive)
17,Cn1c(SCC(=O)Nc2ccc(Cl)cc2)nc(O)cc1=O,4.39% (inactive)
18,CC(C)c1ccc(S(=O)(=O)N2CCN(C(=O)CN3C(=O)NC(C)(c4ccccc4)C3=O)CC2)cc1 (configuration not stated),-2.79% (inactive)
19,CC(C)c1ccccc1OCC(O)CN(CC(O)COc1cccc2ccccc12)C(C)C (configuration not stated),6.49% (inactive)

row,Compound,inhibition
1,Cc1ccc(NC(=O)c2cnc(SCC(=O)NCC3CCCO3)n(C)c2=O)cc1 (configuration not stated),33.3% (active)
2,COCCOC(=O)c1sc(=S)n(CCOC)c1N,11.4% (inactive)
3,CCC(C)(C)c1ccc(OCC(=O)N(C)C)c(C(C)(C)CC)c1,1.89% (inactive)
4,CCOC(=O)c1ccn(-c2nc(-c3ccco3)cc(C(F)(F)F)n2)n1,35.1% (active)
5,CC(C)(C)NC(=O)CSc1nnc(NC(=O)CCc2ccccc2)s1,4.27% (inactive)
6,COc1cc(C(=O)N2CCN(S(=O)(=O)c3ccc(C(C)C)cc3)CC2)ccc1OCC(=O)N1CCOCC1,-5.56% (inactive)
7,CC1(C)CC(=O)c2sc(N)nc2C1,20.2% (inactive)
8,O=C1N/C(=N\N=C\c2ccco2)SC1Cc1ccc(F)cc1 (configuration not stated),34.3% (active)
9,O=C(NCc1cccnc1)c1cc(C2CCCN(C(=O)CCCc3ccccc3)C2)on1 (configuration not stated),-5.31% (inactive)
10,Cc1cc(-c2n[nH]c(=S)n2/N=C/C(Br)=C/c2ccccc2)n[nH]1,7.17% (inactive)
11,Cc1cc(C)cc(C(=O)NCC(=O)OCC(=O)N2CCCCC2)c1,-3.76% (inactive)
12,CN(CC(O)COc1ccc(S(=O)(=O)N2CCOCC2)cc1Cl)C1CCCCC1 (configuration not stated),-2.47% (inactive)
13,Cc1ccc(C(=O)Nc2ccn(C)n2)cc1,-9.27% (inactive)
14,COc1ccc(-c2cc(=O)oc3cc(OCC(=O)N[C@@H](Cc4c[nH]c5ccccc45)C(=O)O)ccc23)cc1,32.4% (active)
15,O=C(NCC(=O)N1CCCCCCC1)c1ccccc1Cl,9.24% (inactive)
16,O=C(/C=C/c1ccco1)NC(=S)Nc1ccccc1Br,35.7% (active)
17,CN1CCC(=NNC(=O)CN(c2cccc(Cl)c2)S(C)(=O)=O)CC1,3.59% (inactive)
18,CCc1nnc(NS(=O)(=O)c2ccc(NC(=O)c3cccc(OC(F)(F)C(F)F)c3)cc2)s1,-13% (inactive)
19,CCc1ccc(C(=O)COC(=O)c2ccco2)cc1,-8.19% (inactive)

row,Compound,inhibition
1,Cn1c(-c2ccc(C(=O)c3ccccc3)s2)nc2ccccc21,38.1% (active)
2,Cc1ccc(-c2cc(C(=O)N/N=C/C=C/c3ccccc3)n[nH]2)o1,36.6% (active)
3,COc1cc(/C=N/Nc2nn3cnnc3c3ccccc23)cc(OC)c1OC,43.1% (active)
4,COc1ccc(/C=C/C(=O)Nc2ccc3c(c2)OCCO3)cc1OC,33.3% (active)
5,CCn1ccnc1CNC(=O)CC1C(=O)NCCN1CCCc1ccccc1 (configuration not stated),1.04% (inactive)
6,CCC(C)[C@H](NC(=O)N1c2ccccc2NC(=O)[C@@H]1C(C)C)C(=O)N[C@@H](Cc1ccccc1)C(=O)O (some centres not stated),10.8% (inactive)
7,CCCCn1c(O)c(N=NC(=O)Cn2c(C(F)(F)F)nc3ccccc32)c2ccccc21,-14.8% (inactive)
8,CC(C)CC1C(=O)N(Cc2cn(Cc3ccco3)nn2)CCS(=O)(=O)N1Cc1ccc(-c2ccc(Cl)c(Cl)c2)cc1 (configuration not stated),-1.42% (inactive)
9,O=C(Cc1ccccc1)Nc1ccc(NC(=O)c2cccnc2)cc1,-3.47% (inactive)
10,CCC1S/C(=N/N=C/c2ccco2)NC1=O (configuration not stated),48.7% (active)
11,O=S(=O)(NCc1ccccc1Cl)c1cnc[nH]1,5.02% (inactive)
12,Cc1noc(C)c1COc1ccc2ccc(=O)oc2c1,6.47% (inactive)
13,C1=C(N2CCOCC2)/C(=C/c2nc3ccccc3[nH]2)CC1,34.8% (active)
14,CCc1ccc(NC2Nc3cc(C)nn3S2)cc1 (configuration not stated),3.7% (inactive)
15,COc1ccc(N2CCN(CCNC(=O)c3nnc(Cc4c(F)cccc4Cl)o3)CC2)cc1,5.33% (inactive)
16,Cc1c(C(=O)NC2CCCCC2)oc2ccccc12,5.98% (inactive)
17,Cc1ccnc(NC(=O)c2ccc(Cl)c([N+](=O)[O-])c2)c1,8.28% (inactive)
18,CCN(CCn1cccn1)Cc1cn[nH]c1-c1ccc(OC)cc1F,0.63% (inactive)
19,COc1ccc(NC(=O)CCCOc2ccc(C(C)=O)cc2)cc1S(=O)(=O)N1CCCCC1,7.56% (inactive)
